The source of these data is PubChem BioAssay (NCI).

About 79,000 compounds went through this panel and 15% of them were active in at least one assay; those are over-represented in the sample as a whole. Values without a mark were called inactive. Calls of active or inactive are those of the source. No stated cut-off is given here; in the data, active means growth inhibition above about 70%; inactive means the rest. Where a SMILES comes first, the peptide text is derived from it. The star is where a group is joined. Cbz = O=C(OCc1ccccc1)*

Assay [1] in a line: NCI Yeast Anticancer Drug Screen. Data for the rad50 strain (AID 155).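 Further: 0% = growth of vehicle-only cultures of the same strain.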 To be noted: S. cerevisiae rad50 strain growth inhibition; at 50.0 µM; stronger effect = higher value. An outline of the steps:
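Vehicle-treated cultures provide the reference for the growth inhibition reported for compound-exposed, repair-deficient yeast.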

The nature of assay [2]: NCI Yeast Anticancer Drug Screen. Data for the mec2-1 strain (AID 157). To be noted: S. cerevisiae mec2-1 strain, at 50.0 µM, stronger effect = higher value. An outline of the steps: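 Yeast mec2-1 mutant treated with compound. Readout: growth inhibition vs vehicle controls.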
Assay [3] can be described thus: NCI Yeast Anticancer Drug Screen. Data for the sgs1 mgt1 strain (AID 161).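 Further: 0% = growth of cultures given vehicle only.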 The settings on record: S. cerevisiae sgs1 mgt1 strain, at 50.0 µM, stronger effect = higher value. An outline of the steps:
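Genetically altered yeast, compound exposure, growth inhibition relative to vehicle.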

Assay [4] can be described thus: NCI Yeast Anticancer Drug Screen. Data for the cln2 rad14 strain (AID 165).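 Further: 0% = growth equal to vehicle treated cultures.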 The settings on record: S. cerevisiae cln2 rad14 strain, at 50.0 µM, stronger effect = higher value. The method, boiled down:
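cln2 rad14 yeast strain; compound exposure; growth inhibition read vs vehicle controls.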

A short description of assay [5]: NCI Yeast Anticancer Drug Screen. Data for the bub3 strain (AID 167). To be noted: S. cerevisiae bub3 mutant strain, at 50.0 µM, stronger effect = higher value. The method, boiled down: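 Mutant yeast screening strain plus compound; vehicle-treated cultures serve as the 0% inhibition reference.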
Assay [6] can be described thus: NCI Yeast Anticancer Drug Screen. Data for the mlh1 rad18 strain (AID 175). To be noted: S. cerevisiae mlh1 rad18 strain growth inhibition; at 50.0 µM; stronger effect = higher value. An outline of the steps: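 Yeast w/ defined DNA-repair lesions; compound exposure; growth vs vehicle controls → % inhibition.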

Take `CCOC(=O)Cn1c(C)nc2nn(Cc3ccccc3)cc2c1=O`: the growth inhibition in assay [1] was -49.7%; in assay [2], -56.1%; in assay [3], -36.2%; in assay [4], -1.35%; in assay [5], -32.9%; in assay [6] it was -30.8%.

Turning to `CCCCC(C(=O)O)C(C)CC` (stereo not given), the growth inhibition was 35% in assay [1]; 12.2% in assay [2]; 18.8% in assay [3]; 22.3% in assay [4]; 36.5% in assay [5]; 29.6% in assay [6].

Regarding `CCOC(=O)CCc1cnc[nH]1`, the growth inhibition in assay [1] was -60.5%; in assay [2], -8.95%; in assay [3], -3.05%; in assay [4] it was -14.1%; in assay [5], -4.55%; in assay [6] it was -0.75%.

Take `CCOC(=O)CCC(NC(=O)C(CCC(=O)O)NC(=O)OCc1ccccc1)C(=O)OCC` (stereo not drawn) (Cbz-Glu-Glu(OEt)-OEt; configuration not given here): the growth inhibition was 26.4% in assay [1]; -6.25% in assay [2]; -1.85% in assay [3]; -13.4% in assay [4]; 0.05% in assay [5]; 0.05% in assay [6].

On to `C=CNc1cccc2ccccc12`, for which the growth inhibition in assay [1] is 13.8%; in assay [2] it was 11.6%; in assay [3], 14.2%; in assay [4] it was 5.85%; in assay [5] it was 25.1%; in assay [6], 14.7%.

Consider `CCNc1nc(Cl)nc(C(Cl)(Cl)Cl)c1Cl` (tested in a mixture with another compound), for which the growth inhibition is 96.6% (active) in assay [1]; 95.1% (active) in assay [2]; 97.8% (active) in assay [3]; 74.6% (active) in assay [4]; 71% (active) in assay [5]; 95.5% (active) in assay [6].

For `CC(=O)Nc1c([N+](=O)[O-])cc(O)cc1[N+](=O)[O-]`, the growth inhibition in assay [1] is -17.9%; in assay [2], -15.7%; in assay [3], 12.3%; in assay [4] it was -26.3%; in assay [5], -16.9%; in assay [6], -8.45%.

For the compound `CCC(=O)OCc1ccc(Cl)cc1`, the growth inhibition was 23.9% in assay [1]; 11.4% in assay [2]; 7.9% in assay [3]; 8.6% in assay [4]; 12.4% in assay [5]; 4.9% in assay [6].

With `C=C(C)C(=O)NC(N)=NC#N`, the growth inhibition is -44% in assay [1]; -9.25% in assay [2]; -5.4% in assay [3]; -13.8% in assay [4]; -1.55% in assay [5]; 6.15% in assay [6].

Turning to `CN(C)C=Nc1ccc2[nH]c3ccccc3c2c1`, the growth inhibition in assay [1] is -25.4%; in assay [2], -13.1%; in assay [3], -16.2%; in assay [4] it was 14.3%; in assay [5], 22.9%; in assay [6], 21.4%.

For `CC(C)c1ccc(C(C)(C)O)cc1`, the growth inhibition in assay [1] is 4.75%; in assay [2], 15.7%; in assay [3] it was -19.8%; in assay [4], -7.8%; in assay [5], -6.8%; in assay [6], -17.6%.

On to `CC1OC(n2cc(Cl)c(=O)[nH]c2=O)C=C(OC(=O)c2ccccc2)C1=O` (stereo not given), for which the growth inhibition was -18.6% in assay [1]; -27.4% in assay [2]; -24.9% in assay [3]; -16.8% in assay [4]; -22.4% in assay [5]; -28.9% in assay [6].

As for `CC(CCC(=O)O)(CCC(=O)O)C(=O)O`, the growth inhibition in assay [1] is 4.2%; in assay [2], 3.85%; in assay [3], -0.8%; in assay [4], -15.6%; in assay [5], 3.7%; in assay [6], -1.9%.

On to `Cc1ccc(S(=O)(=O)NC(CO)C(=O)O)cc1` (stereo not given), for which the growth inhibition in assay [1] was -1.1%; in assay [2], -18.6%; in assay [3], -30.4%; in assay [4] it was -24.6%; in assay [5], -46%; in assay [6], -9.65%.

On to `O=C1c2ccccc2N(Cc2cccc(F)c2)C2=NCCCC12` (stereo not given), for which the growth inhibition is -4.2% in assay [1]; -39% in assay [2]; 14.2% in assay [3]; 0.35% in assay [4]; 8.3% in assay [5]; 0.35% in assay [6].

Take `Clc1ccc2c(Cl)ncnc2c1I`: the growth inhibition in assay [1] is -2.5%; in assay [2], -13.8%; in assay [3], 28.9%; in assay [4], 3%; in assay [5], 4.4%; in assay [6], -4.2%.

For `CN(C)c1ccc(/C=C(\C#N)C(=O)c2ccccc2)cc1`, the growth inhibition is -9.8% in assay [1]; 8.25% in assay [2]; 8.9% in assay [3]; -7.15% in assay [4]; 6.85% in assay [5]; 22.9% in assay [6].

As for `CCSc1nnc(-c2ccccc2)nc1Cc1ccc(OC)cc1`, the growth inhibition is -38.2% in assay [1]; -13.2% in assay [2]; -62.7% in assay [3]; -12.8% in assay [4]; -30.5% in assay [5]; -39.5% in assay [6].

`COc1ccc(C2(C)c3ccccc3C(=O)C(C)(C)C2(C)CC(=O)O)cc1` (stereo not given): the growth inhibition was -0.65% in assay [1]; 6.45% in assay [2]; -1.8% in assay [3]; -9.7% in assay [4]; 5.05% in assay [5]; 5.2% in assay [6].

Take `O=C(Nc1ccc(I)cc1)c1ccc([N+](=O)[O-])cc1`: the growth inhibition in assay [1] was 2.3%; in assay [2], -11.1%; in assay [3], -5.05%; in assay [4], -8.2%; in assay [5], 0.35%; in assay [6], -4.5%.
